Experimental data: the antibiotic and cytotoxicity screens of Wong et al. (2023)
About 1,500 (3.8%) of roughly 39,000 compounds were called active. For the sample, actives were picked, then their nearest neighbours and some compounds at random.

What follows are molecules tested on HSkMC (human skeletal muscle cells) (assay: cytotoxicity call (relative viability < 0.9)). Conditions: 10 µM.
With `Clc1ccc(COC(Cn2ccnc2)c2ccc(Cl)cc2Cl)cc1.O=[N+]([O-])O` (configuration not stated) the cytotoxicity call was “inactive”. `C=CCNC(=O)[C@H]1[C@@H]2C(=O)O[C@@H](c3ccccc3)[C@@H](c3ccccc3)N2[C@@H](c2ccc(O)cc2)[C@]12C(=O)Nc1ccc(C#CC3=CCCCC3)cc12` was tested, and the cytotoxicity call was “inactive”. `C[C@H](CO)N1C[C@H](C)[C@H](CN(C)CC2CC2)Oc2ccc(NC(=O)CCN3CCOCC3)cc2CC1=O` was tested, and the cytotoxicity call was “inactive”. `C[C@H]1CCCCO[C@H](CN(C)C(=O)CCC(F)(F)F)[C@@H](C)CN([C@@H](C)CO)C(=O)c2cc(NC(=O)CCC(F)(F)F)ccc2O1` was tested, and the cytotoxicity call was “inactive”. `Cc1ccc(S(=O)(=O)Nc2ccc3c(c2)C(=O)N([C@@H](C)CO)C[C@H](C)[C@@H](CN(C)C(=O)Nc2c(C)noc2C)OCCCC[C@@H](C)O3)cc1` was tested, and the cytotoxicity call was “inactive”. With `COc1ccc(S(=O)(=O)Nc2ccc3c(c2)C(=O)N([C@H](C)CO)C[C@H](C)[C@@H](CN(C)C(=O)NC2CCCCC2)OCCCC[C@H](C)O3)cc1` the cytotoxicity call was “inactive”. In the case of `Cc1noc(C)c1S(=O)(=O)N(C)C[C@H]1OCCCC[C@H](C)Oc2ccc(NC(=O)Nc3ccccc3)cc2C(=O)N([C@H](C)CO)C[C@H]1C`, the cytotoxicity call is reported as “inactive”. In the case of `C[C@H](CO)N1C[C@H](C)[C@H](CN(C)S(C)(=O)=O)Oc2ccc(NS(=O)(=O)c3ccc(F)cc3)cc2C1=O`, the cytotoxicity call is reported as “inactive”. For `COc1ccccc1S(=O)(=O)N(C)C[C@@H]1OCc2cn(nn2)CCCC(=O)N([C@@H](C)CO)C[C@@H]1C`, the cytotoxicity call was “inactive”. `COCC#Cc1ccc2c(c1)O[C@H](CN(C)S(=O)(=O)c1ccc(OC)cc1)[C@H](C)CN([C@@H](C)CO)S2(=O)=O` was tested, and the cytotoxicity call was “inactive”. In the case of `C[C@@H]1CCCCO[C@@H](CN(C)Cc2ccc(C(=O)O)cc2)[C@@H](C)CN([C@@H](C)CO)C(=O)c2cc(NS(=O)(=O)c3cccs3)ccc2O1`, the cytotoxicity call is reported as “inactive”. In the case of `C[C@@H]1CCCCO[C@H](CN(C)Cc2ccccc2)[C@@H](C)CN([C@@H](C)CO)C(=O)c2cc(NC(=O)Nc3cccc4ccccc34)ccc2O1`, the cytotoxicity call is reported as “active”. With `O=C(C[C@H]1CC[C@@H]2[C@H](COC[C@H](O)CN2S(=O)(=O)c2ccccc2)O1)NCc1ccc(-c2ccccc2)cc1` the cytotoxicity call was “inactive”. With `COc1ccccc1-c1cnc2c(c1)C(=O)N([C@H](C)CO)C[C@@H](C)[C@H](CN(C)C(=O)c1cccnc1)O2` the cytotoxicity call was “inactive”. `Cc1ccc(S(=O)(=O)Nc2ccc3c(c2)C(=O)N([C@@H](C)CO)C[C@@H](C)[C@H](CN(C)C(=O)Nc2ccc(C(F)(F)F)cc2)O3)cc1` was tested, and the cytotoxicity call was “inactive”. `C[C@H]1CN([C@@H](C)CO)C(=O)c2cc(NS(=O)(=O)c3ccccc3)ccc2O[C@@H]1CN(C)S(=O)(=O)c1ccc(F)cc1` was tested, and the cytotoxicity call was “inactive”. `Cc1ccc(S(=O)(=O)N2C[C@@H](O)COC[C@H]3O[C@@H](CC(=O)N[C@@H]4CCN(Cc5ccccc5)C4)CC[C@@H]32)cc1` was tested, and the cytotoxicity call was “inactive”. For `C[C@@H]1CCCCO[C@H](CN(C)Cc2ccc(Cl)c(Cl)c2)[C@@H](C)CN([C@@H](C)CO)C(=O)c2cc(NC(=O)c3ccccc3)ccc2O1`, the cytotoxicity call was “inactive”. For `C[C@@H]1CN([C@H](C)CO)C(=O)c2cccc(NC(=O)c3nc4ccccc4s3)c2O[C@@H]1CN(C)Cc1ccc(C(F)(F)F)cc1`, the cytotoxicity call was “inactive”. With `C[C@@H]1CCCCO[C@H](CN(C)S(=O)(=O)c2cccs2)[C@@H](C)CN([C@@H](C)CO)C(=O)c2cc(NC(=O)Nc3cccc4ccccc34)ccc2O1` the cytotoxicity call was “inactive”. With `COC1=C(OC)C(=O)C(C/C=C(\C)CC/C=C(\C)CC/C=C(\C)CC/C=C(/C)CC/C=C(\C)CC/C=C(\C)CC/C=C(\C)CC/C=C(\C)CC/C=C(\C)CCC=C(C)C)=C(C)C1=O` the cytotoxicity call was “inactive”. With `C[C@@H]1CN([C@@H](C)CO)C(=O)c2cccc(NC(=O)Nc3ccc(F)cc3)c2O[C@@H]1CN(C)Cc1ccc(Cl)c(Cl)c1` the cytotoxicity call was “active”. `C[C@@H]1CN([C@H](C)CO)C(=O)c2cc(NC(=O)Nc3ccc4c(c3)OCO4)ccc2O[C@@H]1CN(C)Cc1ccc(C(=O)Nc2ccccc2N)cc1` was tested, and the cytotoxicity call was “inactive”. With `CCOc1cc(OCC)cc(C(=O)N[C@@H](Cc2ccc(-n3cc(-c4ccc(C(=O)NO)s4)nn3)cc2)C(=O)OC)c1` the cytotoxicity call was “inactive”. In the case of `Nc1ccc(Nc2ccccc2)cc1`, the cytotoxicity call is reported as “inactive”. For `Cc1ccc(S(=O)(=O)Nc2ccc3c(c2)C(=O)N([C@@H](C)CO)C[C@@H](C)[C@@H](CN(C)C(=O)c2ccccc2)OCCCC[C@H](C)O3)cc1`, the cytotoxicity call was “inactive”. `Cc1ccc(-c2csc(-c3ccc(C(F)(F)F)cc3)n2)cc1` was tested, and the cytotoxicity call was “inactive”. For `C[C@H](CO)N1C[C@H](C)[C@@H](CN(C)S(=O)(=O)c2cn(C)cn2)Oc2c(NC(=O)c3ccc(-c4nccs4)cc3)cccc2C1=O`, the cytotoxicity call was “inactive”. For `C[C@H]1CCCCO[C@@H](CN(C)CC2CCCCC2)[C@@H](C)CN([C@@H](C)CO)C(=O)c2cc(NC(=O)Nc3ccc(C(F)(F)F)cc3)ccc2O1`, the cytotoxicity call was “active”. For `CN(C)CC#Cc1ccc([C@@H]2[C@@H](CO)N3CCCCN(C(=O)CN(C)C)C[C@@H]23)cc1`, the cytotoxicity call was “inactive”. In the case of `CC[C@@H](C)[C@H]1O[C@@]2(CC[C@@H]1C)C[C@H]1C[C@@H](CC=C(C)[C@@H](O[C@H]3C[C@@H](OC)[C@@H](O[C@H]4C[C@@H](OC)[C@@H](O)[C@@H](C)O4)[C@@H](C)O3)[C@@H](C)C=CC=C3CO[C@H]4[C@@H](O)C(C)=C[C@@H](C(=O)O1)[C@]34O)O2.CO[C@H]1C[C@@H](O[C@@H]2[C@@H](OC)C[C@@H](O[C@@H]3C(C)=CC[C@@H]4C[C@@H](C[C@@]5(CC[C@@H](C)[C@H](C(C)C)O5)O4)OC(=O)[C@@H]4C=C(C)[C@H](O)[C@@H]5OCC(=CC=C[C@@H]3C)[C@@]45O)O[C@@H]2C)O[C@@H](C)[C@@H]1O`, the cytotoxicity call is reported as “active”. In the case of `Cc1ccc(S(=O)(=O)N(C)C[C@@H]2Oc3ccc(NC(=O)CCCN(C)C)cc3CC(=O)N([C@@H](C)CO)C[C@H]2C)cc1`, the cytotoxicity call is reported as “inactive”. With `C[C@H](CO)N1C[C@H](C)[C@H](CN(C)C(=O)Nc2ccc(F)cc2)OCCCC[C@H](C)Oc2ccc(NS(=O)(=O)c3ccc(Cl)cc3)cc2C1=O` the cytotoxicity call was “inactive”. In the case of `COc1ccc(CNC(=O)C[C@@H]2C[C@@H]3c4cc(NS(=O)(=O)c5ccc(F)cc5)ccc4O[C@@H]3[C@H](CO)O2)cc1`, the cytotoxicity call is reported as “inactive”. With `C[C@@H]1CN([C@H](C)CO)C(=O)c2cc(NC(=O)Nc3cccc4ccccc34)ccc2O[C@@H]1CN(C)Cc1ccc(Oc2ccccc2)cc1` the cytotoxicity call was “inactive”. In the case of `COc1ccc2c3c(n(c2c1)C)[C@@H](CO)N(C[C@]13CN(Cc2cccc(c2)F)C1)C(=O)C1CCOCC1`, the cytotoxicity call is reported as “active”. `C[C@@H]1CN([C@@H](C)CO)C(=O)c2cc(N(C)C)ccc2O[C@@H](C)CCCCO[C@@H]1CN(C)C(=O)Nc1cccc2ccccc12` was tested, and the cytotoxicity call was “inactive”. With `O=C(CN1CCOCC1)N[C@H]1CC[C@H](CCNC(=O)Nc2cc(F)ccc2F)O[C@H]1CO` the cytotoxicity call was “inactive”. For `C[C@@H]1CN([C@H](C)CO)C(=O)c2cc(NC(=O)Nc3ccc4c(c3)OCO4)ccc2O[C@@H](C)CCCCO[C@H]1CN(C)S(=O)(=O)c1cccs1`, the cytotoxicity call was “inactive”. For `C[C@H](CO)N1C[C@H](C)[C@@H](CN(C)S(C)(=O)=O)OCCCC[C@H](C)Oc2ccc(NS(=O)(=O)c3cn(C)cn3)cc2C1=O`, the cytotoxicity call was “inactive”. For `C[C@H](CO)N1C[C@H](C)[C@H](CN(C)Cc2ccc(Oc3ccccc3)cc2)Oc2ccc(NC(=O)c3ccncc3)cc2C1=O`, the cytotoxicity call was “inactive”. With `C[C@@H]1CCCCO[C@@H](CN(C)Cc2ccc(Cl)c(Cl)c2)[C@@H](C)CN([C@H](C)CO)C(=O)c2cc(NC(=O)Cc3ccccc3)ccc2O1` the cytotoxicity call was “active”. With `C[C@@H]1CCCCO[C@@H](CN(C)S(=O)(=O)c2cccs2)[C@H](C)CN([C@H](C)CO)C(=O)c2cc(NC(=O)Nc3cccc4ccccc34)ccc2O1` the cytotoxicity call was “inactive”. In the case of `COc1ccc(CN(C)C[C@H]2Oc3c(NC(=O)c4ccc(-c5nccs5)cc4)cccc3C(=O)N([C@@H](C)CO)C[C@@H]2C)cc1`, the cytotoxicity call is reported as “inactive”. `COC1C(O)CC(=O)OC(C)CC=CC=CC(O)C(C)CC(CC=O)C1OC1OC(C)C(OC2CC(C)(O)C(OC(=O)CC(C)C)C(C)O2)C(N(C)C)C1O` (stereo not drawn) [KITASAMYCINS [A1 shown] ] was tested, and the cytotoxicity call was “inactive”. In the case of `CCS(=O)(=O)NCC[C@@H]1CC[C@@H](NC(=O)C2CCOCC2)[C@H](CO)O1`, the cytotoxicity call is reported as “inactive”. In the case of `C[C@@H]1CN([C@H](C)CO)C(=O)c2cc(NC(=O)CCCCCC(=O)Nc3ccccc3N)ccc2O[C@H]1CN(C)C(=O)Nc1ccc(F)cc1`, the cytotoxicity call is reported as “inactive”. In the case of `COc1ccc(S(=O)(=O)Nc2ccc3c(c2)C(=O)N([C@H](C)CO)C[C@H](C)[C@H](CN(C)Cc2ccc(Cl)c(Cl)c2)O3)cc1`, the cytotoxicity call is reported as “inactive”. For `Cc1ccc(S(=O)(=O)Nc2ccc3c(c2)CC(=O)N([C@H](C)CO)C[C@@H](C)[C@H](CN(C)Cc2ccc(-c4ccccc4)cc2)O3)cc1`, the cytotoxicity call was “active”. With `CCOC(=O)[C@H]1C/C=C/C[C@H](C(=O)OCC)C(=O)O[C@H]2[C@@H](OC)O[C@H](CO)[C@@H](OC(=O)Nc3ccccc3)[C@@H]2OC1=O` the cytotoxicity call was “inactive”. For `O=C(C[C@H]1CC[C@H]2[C@@H](COC[C@H](O)CN2C(=O)c2cccnc2)O1)NCc1ccc(-c2ccccc2)cc1`, the cytotoxicity call was “inactive”. `C[C@H]1CN([C@@H](C)CO)C(=O)c2cc(NC(=O)Nc3ccc(F)cc3)ccc2O[C@@H]1CN(C)C(=O)Nc1ccc(C(F)(F)F)cc1` was tested, and the cytotoxicity call was “inactive”. `CCN1CCN(C2=C(NS(=O)(=O)c3ccc(Br)cc3)C(=O)c3ccccc3C2=O)CC1` was tested, and the cytotoxicity call was “inactive”. For `O=c1nc[nH]c2c1ncn2[C@H]1CC[C@@H](CO)O1`, the cytotoxicity call was “inactive”. With `O=C(Nc1ncc(SCCN2CCCC2)s1)[C@]1(c2ccc(S(=O)(=O)C3CC3)cc2)C[C@H]1C1CCCCC1` the cytotoxicity call was “active”. For `C[C@@H]1CN([C@H](C)CO)C(=O)c2cc(NC(=O)Cc3cn(C)c4ccccc34)ccc2O[C@H]1CN(C)Cc1ccc(Oc2ccccc2)cc1`, the cytotoxicity call was “inactive”. `C=CCC[C@@H](Cc1ccc(F)cc1)C(=O)OC[C@@H](NC(=O)[C@H](CC=C)CC(=O)N(CCO)Cc1ccccc1)c1ccccc1` was tested, and the cytotoxicity call was “inactive”. `CN(C)C(=O)c1cccc(-c2cccc(-c3nc(C(=O)NC4CCCCC4)cc4c3[C@@H](CCO)N([S@](=O)C(C)(C)C)C4)c2)c1` was tested, and the cytotoxicity call was “inactive”. In the case of `C#CC1(O)CCC2C3CCC4=CC(=O)CCC4C3CCC21C` (configuration not stated), the cytotoxicity call is reported as “inactive”. With `C[C@@H]1CN([C@H](C)CO)C(=O)c2cccc(NC(=O)Nc3ccccc3)c2O[C@@H]1CN(C)Cc1ccc(-c2ccccc2)cc1` the cytotoxicity call was “inactive”. `COc1ccc(CCN(C)CCCOc2ccc(S(=O)(=O)c3c(C(C)C)c4ccccc4n3C)cc2)cc1OC` was tested, and the cytotoxicity call was “active”. `C[C@H](CO)N1C[C@H](C)[C@@H](CN(C)Cc2ccc(Oc3ccccc3)cc2)Oc2ccc(NC(=O)Nc3ccc(C(F)(F)F)cc3)cc2CC1=O` was tested, and the cytotoxicity call was “active”. `COc1ccc(NC(=O)Nc2ccc3c(c2)C(=O)N([C@@H](C)CO)C[C@@H](C)[C@@H](CN(C)C(=O)NC2CCCCC2)OCCCC[C@@H](C)O3)cc1` was tested, and the cytotoxicity call was “active”. For `C[C@@H]1CCCCO[C@H](CN(C)C(=O)Cc2ccccc2)[C@@H](C)CN([C@H](C)CO)C(=O)c2cc(NC(=O)C3CCCCC3)ccc2O1`, the cytotoxicity call was “inactive”. `C[C@@H]1CCCCO[C@H](CN(C)Cc2ccc(Cl)c(Cl)c2)[C@H](C)CN([C@@H](C)CO)C(=O)c2cc(NC(=O)c3ccccc3)ccc2O1` was tested, and the cytotoxicity call was “inactive”. With `Cc1ccc(S(=O)(=O)Nc2ccc3c(c2)CC(=O)N([C@@H](C)CO)C[C@H](C)[C@H](CN(C)CC2CC2)O3)cc1` the cytotoxicity call was “inactive”. `C[C@H]1CN([C@@H](C)CO)C(=O)c2cc(NC(=O)Nc3ccc(F)cc3)ccc2O[C@@H]1CN(C)Cc1ccc(C(F)(F)F)cc1` was tested, and the cytotoxicity call was “inactive”.
